# Measurements published in PMC7862700, “An all-to-all approach to the identification of sequence-specific readers for epigenetic DNA modifications on cytosine”.
# Key:
# Assay in all cases: DAPPL (digital affinity profiling via proximity ligation, sequencing); 10 mM Tris-HCl pH 7.5, 50 mM NaCl, 1 mM DTT, 4% glycerol, room temperature, 30 min; GST-TFs on glutathione beads, 16-mer random dsDNA library, 0.1% formaldehyde crosslink after washing; high values mean tight binding
# [1] = target: T1, FLI1 (Homo sapiens, UniProt Q01543 1-452); details: protein: recombinant; tags: N-terminal GST; dsDNA, one strand shown
# T1 sequence: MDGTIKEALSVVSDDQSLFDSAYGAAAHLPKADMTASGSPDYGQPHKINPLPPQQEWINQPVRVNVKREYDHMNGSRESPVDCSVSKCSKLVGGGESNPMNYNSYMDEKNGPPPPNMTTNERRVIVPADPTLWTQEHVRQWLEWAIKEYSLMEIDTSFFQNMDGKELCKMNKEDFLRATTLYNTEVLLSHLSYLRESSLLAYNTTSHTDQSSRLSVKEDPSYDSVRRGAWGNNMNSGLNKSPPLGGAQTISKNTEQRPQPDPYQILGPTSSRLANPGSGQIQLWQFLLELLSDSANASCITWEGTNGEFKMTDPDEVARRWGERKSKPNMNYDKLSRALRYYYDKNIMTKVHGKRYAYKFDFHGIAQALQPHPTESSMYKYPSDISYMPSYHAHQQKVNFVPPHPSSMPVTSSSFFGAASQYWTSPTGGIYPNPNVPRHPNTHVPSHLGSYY
# Method in brief: (§1)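 GST fusions of human transcription factors were expressed in yeast and captured with glutathione beads. Once given DNA barcodes and pooled alongside a tag-only sample, they were incubated for 30 min at room temperature with 200 nmole of a random double-stranded 16-mer DNA library in Tris/NaCl/DTT/glycerol buffer, then washed, crosslinked (0.1% formaldehyde), proximity-ligated, PCR-amplified and sequenced on an Illumina NextSeq500. The binding signal of each hexamer is its read frequency for a factor divided by its frequency for the tag-only sample.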
# [2] = target: T2, ELK1 (Homo sapiens, UniProt P19419 1-428); details: protein: recombinant; tags: N-terminal GST; dsDNA, one strand shown
# T2 sequence: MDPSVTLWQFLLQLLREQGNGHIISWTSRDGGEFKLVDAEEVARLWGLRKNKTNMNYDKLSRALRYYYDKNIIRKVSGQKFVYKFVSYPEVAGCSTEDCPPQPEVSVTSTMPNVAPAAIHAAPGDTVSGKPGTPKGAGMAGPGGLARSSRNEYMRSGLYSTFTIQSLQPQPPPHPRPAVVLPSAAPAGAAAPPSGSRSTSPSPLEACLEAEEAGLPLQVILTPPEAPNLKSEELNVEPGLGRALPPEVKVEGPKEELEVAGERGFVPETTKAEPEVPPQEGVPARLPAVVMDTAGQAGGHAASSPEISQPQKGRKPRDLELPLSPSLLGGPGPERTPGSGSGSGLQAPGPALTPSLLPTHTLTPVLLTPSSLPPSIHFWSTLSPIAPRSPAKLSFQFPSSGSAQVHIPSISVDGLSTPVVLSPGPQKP
# Method in brief: as §1
# [3] = target: T3, GABPA (Homo sapiens, UniProt Q06546 1-454); details: protein: recombinant; tags: N-terminal GST; dsDNA, one strand shown
# T3 sequence: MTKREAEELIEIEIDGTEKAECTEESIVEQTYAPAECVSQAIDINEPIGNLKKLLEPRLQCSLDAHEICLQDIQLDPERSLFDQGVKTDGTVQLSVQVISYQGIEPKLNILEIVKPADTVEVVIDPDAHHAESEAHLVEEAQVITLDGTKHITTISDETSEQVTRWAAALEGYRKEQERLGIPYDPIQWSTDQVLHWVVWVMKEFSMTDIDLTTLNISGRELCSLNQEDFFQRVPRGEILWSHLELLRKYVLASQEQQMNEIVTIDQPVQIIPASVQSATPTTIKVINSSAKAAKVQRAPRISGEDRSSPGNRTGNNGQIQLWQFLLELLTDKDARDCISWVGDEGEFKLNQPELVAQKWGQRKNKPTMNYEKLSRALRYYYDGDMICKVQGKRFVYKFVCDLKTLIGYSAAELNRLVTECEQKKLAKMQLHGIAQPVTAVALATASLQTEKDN
# Method in brief: as §1
# [4] = target: T4, ERG (Homo sapiens, UniProt P11308 1-479); details: protein: recombinant; tags: N-terminal GST; dsDNA, one strand shown
# T4 sequence: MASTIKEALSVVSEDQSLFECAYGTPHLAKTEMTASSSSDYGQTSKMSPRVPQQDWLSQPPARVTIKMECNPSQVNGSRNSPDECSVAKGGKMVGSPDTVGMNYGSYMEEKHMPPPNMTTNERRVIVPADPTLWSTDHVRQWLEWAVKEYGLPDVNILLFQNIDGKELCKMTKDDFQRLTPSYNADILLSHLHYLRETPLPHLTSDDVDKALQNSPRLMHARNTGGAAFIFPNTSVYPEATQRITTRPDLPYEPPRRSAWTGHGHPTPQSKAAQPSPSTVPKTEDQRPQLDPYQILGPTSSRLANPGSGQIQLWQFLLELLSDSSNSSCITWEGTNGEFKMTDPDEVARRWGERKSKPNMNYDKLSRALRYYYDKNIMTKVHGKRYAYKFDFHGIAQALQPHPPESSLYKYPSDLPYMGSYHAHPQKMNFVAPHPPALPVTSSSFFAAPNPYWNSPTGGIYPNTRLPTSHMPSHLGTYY
# Method in brief: as §1
# [5] = target: ELF1 (Homo sapiens, UniProt P32519 1-619); details: protein: recombinant; tags: N-terminal GST; dsDNA, one strand shown
# Sequence of ELF1 (P32519 whole entry): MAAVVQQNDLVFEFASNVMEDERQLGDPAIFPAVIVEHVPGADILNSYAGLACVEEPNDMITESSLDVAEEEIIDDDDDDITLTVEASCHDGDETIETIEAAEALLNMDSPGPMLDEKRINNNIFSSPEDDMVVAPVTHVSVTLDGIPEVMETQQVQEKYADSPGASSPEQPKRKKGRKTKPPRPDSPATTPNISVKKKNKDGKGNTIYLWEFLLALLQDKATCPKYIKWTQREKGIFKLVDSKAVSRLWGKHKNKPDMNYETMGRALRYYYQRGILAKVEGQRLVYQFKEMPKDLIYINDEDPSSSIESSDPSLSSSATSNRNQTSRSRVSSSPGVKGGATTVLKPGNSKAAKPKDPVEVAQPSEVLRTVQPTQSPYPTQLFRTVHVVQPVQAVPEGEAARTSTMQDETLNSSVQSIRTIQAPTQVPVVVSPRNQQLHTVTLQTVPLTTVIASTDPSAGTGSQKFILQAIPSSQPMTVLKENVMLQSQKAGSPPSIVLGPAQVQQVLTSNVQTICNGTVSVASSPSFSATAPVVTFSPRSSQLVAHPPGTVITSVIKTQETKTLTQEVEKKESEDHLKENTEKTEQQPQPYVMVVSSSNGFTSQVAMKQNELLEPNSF
# Method in brief: as §1
# [6] = target: T5, EHF (Homo sapiens, UniProt Q9NZC4 1-300); details: protein: recombinant; tags: N-terminal GST; dsDNA, one strand shown
# T5 sequence: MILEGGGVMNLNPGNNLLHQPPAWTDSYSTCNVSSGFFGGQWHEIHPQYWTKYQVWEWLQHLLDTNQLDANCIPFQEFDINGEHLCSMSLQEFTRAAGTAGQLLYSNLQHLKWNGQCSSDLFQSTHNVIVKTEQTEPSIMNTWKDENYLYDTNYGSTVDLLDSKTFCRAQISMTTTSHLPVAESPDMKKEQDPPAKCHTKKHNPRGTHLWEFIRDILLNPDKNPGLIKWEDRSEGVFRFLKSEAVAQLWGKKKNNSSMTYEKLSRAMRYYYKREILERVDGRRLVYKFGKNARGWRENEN
# Method in brief: as §1
# [7] = target: SPI1 (Homo sapiens, UniProt P17947 1-270); details: protein: recombinant; tags: N-terminal GST; dsDNA, one strand shown
# Method in brief: as §1
# [8] = target: SPIB (Homo sapiens, UniProt Q01892 1-262); details: protein: recombinant; tags: N-terminal GST; dsDNA, one strand shown
# Sequence of SPIB (Q01892 whole entry): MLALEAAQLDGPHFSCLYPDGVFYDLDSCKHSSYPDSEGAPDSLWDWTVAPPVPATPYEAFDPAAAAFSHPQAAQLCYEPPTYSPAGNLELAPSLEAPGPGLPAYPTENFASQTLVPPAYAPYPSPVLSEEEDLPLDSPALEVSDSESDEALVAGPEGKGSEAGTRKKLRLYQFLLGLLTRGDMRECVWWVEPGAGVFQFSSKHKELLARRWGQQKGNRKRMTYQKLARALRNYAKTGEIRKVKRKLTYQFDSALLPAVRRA
# Method in brief: as §1
# [9] = target: T6, ELK3 (Homo sapiens, UniProt P41970 1-407); details: protein: recombinant; tags: N-terminal GST; dsDNA, one strand shown
# T6 sequence: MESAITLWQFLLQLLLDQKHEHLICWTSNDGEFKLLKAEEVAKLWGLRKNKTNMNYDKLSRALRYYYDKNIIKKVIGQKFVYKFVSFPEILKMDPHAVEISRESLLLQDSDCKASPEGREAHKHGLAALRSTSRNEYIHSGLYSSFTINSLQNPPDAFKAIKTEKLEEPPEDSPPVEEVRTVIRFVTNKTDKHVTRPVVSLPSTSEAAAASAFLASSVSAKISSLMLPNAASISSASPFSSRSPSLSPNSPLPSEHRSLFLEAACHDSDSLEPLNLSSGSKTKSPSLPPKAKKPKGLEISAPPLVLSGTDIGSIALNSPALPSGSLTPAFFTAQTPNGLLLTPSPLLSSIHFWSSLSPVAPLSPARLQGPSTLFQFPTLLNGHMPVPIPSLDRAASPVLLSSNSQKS
# Method in brief: as §1
# [10] = target: T7, FEV (Homo sapiens, UniProt Q99581 1-238); details: protein: recombinant; tags: N-terminal GST; dsDNA, one strand shown
# T7 sequence: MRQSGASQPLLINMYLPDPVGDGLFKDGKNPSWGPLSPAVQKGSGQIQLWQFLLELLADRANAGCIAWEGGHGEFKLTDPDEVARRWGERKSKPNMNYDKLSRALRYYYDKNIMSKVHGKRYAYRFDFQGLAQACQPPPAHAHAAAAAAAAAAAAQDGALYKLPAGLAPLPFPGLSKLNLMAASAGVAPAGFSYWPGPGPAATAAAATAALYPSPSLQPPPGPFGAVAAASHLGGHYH
# Method in brief: as §1
# [11] = target: ETV5 (Homo sapiens, UniProt P41161 1-510); details: protein: recombinant; tags: N-terminal GST; dsDNA, one strand shown
# Sequence of ETV5 (P41161 whole entry): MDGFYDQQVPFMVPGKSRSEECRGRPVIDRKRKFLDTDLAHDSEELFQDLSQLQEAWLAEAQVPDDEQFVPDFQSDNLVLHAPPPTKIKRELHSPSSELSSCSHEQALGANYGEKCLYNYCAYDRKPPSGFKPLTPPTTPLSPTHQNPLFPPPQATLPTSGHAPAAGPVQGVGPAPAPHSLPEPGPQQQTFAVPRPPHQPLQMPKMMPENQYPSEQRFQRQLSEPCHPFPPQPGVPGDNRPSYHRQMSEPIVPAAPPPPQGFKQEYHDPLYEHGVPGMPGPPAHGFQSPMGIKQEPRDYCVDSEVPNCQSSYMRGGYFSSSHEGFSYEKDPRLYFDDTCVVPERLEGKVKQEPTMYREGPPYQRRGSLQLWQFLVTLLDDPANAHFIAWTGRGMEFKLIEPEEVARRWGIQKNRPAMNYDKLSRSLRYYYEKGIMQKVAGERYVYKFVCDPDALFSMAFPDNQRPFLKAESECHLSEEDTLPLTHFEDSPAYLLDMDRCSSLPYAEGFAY
# Method in brief: as §1
# [12] = target: HSF1 (Homo sapiens, UniProt Q00613 1-529); details: protein: recombinant; tags: N-terminal GST; chain copies: 3; dsDNA, one strand shown
# Sequence of HSF1 (Q00613 whole entry): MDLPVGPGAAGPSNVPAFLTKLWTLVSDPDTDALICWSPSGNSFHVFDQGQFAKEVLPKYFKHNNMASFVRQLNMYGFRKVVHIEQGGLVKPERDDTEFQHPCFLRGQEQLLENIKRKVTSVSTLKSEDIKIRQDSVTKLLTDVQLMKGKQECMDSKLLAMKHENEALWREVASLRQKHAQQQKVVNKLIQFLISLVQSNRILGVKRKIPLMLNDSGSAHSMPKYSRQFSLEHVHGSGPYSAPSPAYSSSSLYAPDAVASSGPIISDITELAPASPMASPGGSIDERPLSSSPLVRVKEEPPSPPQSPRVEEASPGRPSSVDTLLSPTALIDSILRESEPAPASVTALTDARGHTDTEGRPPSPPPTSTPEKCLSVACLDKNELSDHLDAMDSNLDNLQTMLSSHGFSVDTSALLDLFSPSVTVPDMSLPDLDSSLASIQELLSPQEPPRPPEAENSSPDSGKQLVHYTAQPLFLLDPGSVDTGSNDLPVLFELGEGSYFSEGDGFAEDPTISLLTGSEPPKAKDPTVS
# Method in brief: as §1
# [13] = target: T8, SPIC (Homo sapiens, UniProt Q8N5J4 1-248); details: protein: recombinant; tags: N-terminal GST; dsDNA, one strand shown
# T8 sequence: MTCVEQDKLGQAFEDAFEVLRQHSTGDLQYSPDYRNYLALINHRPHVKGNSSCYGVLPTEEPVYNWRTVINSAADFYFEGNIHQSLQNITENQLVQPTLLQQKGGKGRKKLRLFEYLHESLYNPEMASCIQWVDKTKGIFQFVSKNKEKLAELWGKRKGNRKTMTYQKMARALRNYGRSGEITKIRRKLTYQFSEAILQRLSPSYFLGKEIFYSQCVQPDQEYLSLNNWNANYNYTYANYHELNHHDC
# Method in brief: as §1
# [14] = target: ELF4 (Homo sapiens, UniProt Q99607 1-663); details: protein: recombinant; tags: N-terminal GST; dsDNA, one strand shown
# Sequence of ELF4 (Q99607 whole entry): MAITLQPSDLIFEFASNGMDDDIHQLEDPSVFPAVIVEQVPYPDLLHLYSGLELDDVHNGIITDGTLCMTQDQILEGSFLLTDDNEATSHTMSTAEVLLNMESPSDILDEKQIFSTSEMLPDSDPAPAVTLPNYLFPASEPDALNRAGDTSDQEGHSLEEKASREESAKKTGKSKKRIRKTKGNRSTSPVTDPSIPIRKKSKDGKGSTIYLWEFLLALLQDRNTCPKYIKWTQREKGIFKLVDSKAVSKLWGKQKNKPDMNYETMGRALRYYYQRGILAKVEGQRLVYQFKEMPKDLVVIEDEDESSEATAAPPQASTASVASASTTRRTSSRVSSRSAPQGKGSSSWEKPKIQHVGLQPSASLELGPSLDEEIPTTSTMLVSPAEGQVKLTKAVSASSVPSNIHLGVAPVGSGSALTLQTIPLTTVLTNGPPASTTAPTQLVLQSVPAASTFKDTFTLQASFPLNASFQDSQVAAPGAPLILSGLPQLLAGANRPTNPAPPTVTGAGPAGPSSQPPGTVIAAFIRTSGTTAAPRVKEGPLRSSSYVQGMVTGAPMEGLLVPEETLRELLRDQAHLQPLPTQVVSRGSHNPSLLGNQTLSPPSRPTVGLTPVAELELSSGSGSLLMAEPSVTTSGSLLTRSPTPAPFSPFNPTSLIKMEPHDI
# Method in brief: as §1
# [15] = target: T9, ELK4 (Homo sapiens, UniProt P28324-2 1-405); details: protein: recombinant; tags: N-terminal GST; dsDNA, one strand shown
# T9 sequence: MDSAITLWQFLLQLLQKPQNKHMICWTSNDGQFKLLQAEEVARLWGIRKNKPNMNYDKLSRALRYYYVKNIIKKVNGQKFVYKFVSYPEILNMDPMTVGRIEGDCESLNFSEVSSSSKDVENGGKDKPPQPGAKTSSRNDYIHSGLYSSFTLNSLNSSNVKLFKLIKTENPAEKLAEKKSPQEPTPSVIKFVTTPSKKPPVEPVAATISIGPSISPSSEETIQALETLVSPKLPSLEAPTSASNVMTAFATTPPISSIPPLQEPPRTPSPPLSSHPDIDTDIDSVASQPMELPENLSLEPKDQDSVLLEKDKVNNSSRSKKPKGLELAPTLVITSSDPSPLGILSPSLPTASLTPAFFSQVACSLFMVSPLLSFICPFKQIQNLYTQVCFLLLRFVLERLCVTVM
# Method in brief: as §1
# [16] = target: T10, ETV2 (Homo sapiens, UniProt O00321 1-342); details: protein: recombinant; tags: N-terminal GST; dsDNA, one strand shown
# T10 sequence: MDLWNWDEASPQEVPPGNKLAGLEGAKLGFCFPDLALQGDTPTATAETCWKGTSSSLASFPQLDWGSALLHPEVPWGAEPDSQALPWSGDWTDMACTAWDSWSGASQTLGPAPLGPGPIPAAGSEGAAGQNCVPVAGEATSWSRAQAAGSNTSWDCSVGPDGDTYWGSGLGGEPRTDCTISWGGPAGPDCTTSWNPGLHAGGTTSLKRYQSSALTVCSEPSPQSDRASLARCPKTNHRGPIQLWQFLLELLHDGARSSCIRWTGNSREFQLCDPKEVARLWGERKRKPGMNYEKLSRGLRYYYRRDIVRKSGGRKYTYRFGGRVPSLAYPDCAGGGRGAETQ
# Method in brief: as §1
# [17] = target: T11, ELF3 (Homo sapiens, UniProt P78545 1-371); details: protein: recombinant; tags: N-terminal GST; dsDNA, one strand shown
# T11 sequence: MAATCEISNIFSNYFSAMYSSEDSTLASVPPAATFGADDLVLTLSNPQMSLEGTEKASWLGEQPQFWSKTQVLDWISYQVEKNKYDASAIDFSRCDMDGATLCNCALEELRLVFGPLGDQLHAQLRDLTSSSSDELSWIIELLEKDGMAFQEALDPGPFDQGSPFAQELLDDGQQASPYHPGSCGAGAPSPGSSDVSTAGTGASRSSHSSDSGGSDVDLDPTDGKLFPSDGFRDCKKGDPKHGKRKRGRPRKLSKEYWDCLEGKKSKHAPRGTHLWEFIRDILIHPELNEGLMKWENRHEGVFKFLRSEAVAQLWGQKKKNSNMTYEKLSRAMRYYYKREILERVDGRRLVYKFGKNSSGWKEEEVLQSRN
# Method in brief: as §1
# [18] = target: CRX (Homo sapiens, UniProt O43186 1-299); details: protein: recombinant; tags: N-terminal GST; dsDNA, one strand shown
# Sequence of CRX (O43186 whole entry): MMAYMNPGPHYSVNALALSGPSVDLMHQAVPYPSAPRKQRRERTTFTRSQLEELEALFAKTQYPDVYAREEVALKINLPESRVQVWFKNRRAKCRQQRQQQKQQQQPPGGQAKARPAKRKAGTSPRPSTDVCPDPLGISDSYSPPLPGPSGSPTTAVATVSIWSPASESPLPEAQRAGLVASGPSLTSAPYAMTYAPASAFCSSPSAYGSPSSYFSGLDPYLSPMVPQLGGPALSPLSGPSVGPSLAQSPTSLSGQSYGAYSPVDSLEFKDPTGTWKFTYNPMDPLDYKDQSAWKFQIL
# Method in brief: as §1
# [19] = target: ETV1 (Homo sapiens, UniProt P50549 1-477); details: protein: recombinant; tags: N-terminal GST; dsDNA, one strand shown
# Sequence of ETV1 (P50549 whole entry): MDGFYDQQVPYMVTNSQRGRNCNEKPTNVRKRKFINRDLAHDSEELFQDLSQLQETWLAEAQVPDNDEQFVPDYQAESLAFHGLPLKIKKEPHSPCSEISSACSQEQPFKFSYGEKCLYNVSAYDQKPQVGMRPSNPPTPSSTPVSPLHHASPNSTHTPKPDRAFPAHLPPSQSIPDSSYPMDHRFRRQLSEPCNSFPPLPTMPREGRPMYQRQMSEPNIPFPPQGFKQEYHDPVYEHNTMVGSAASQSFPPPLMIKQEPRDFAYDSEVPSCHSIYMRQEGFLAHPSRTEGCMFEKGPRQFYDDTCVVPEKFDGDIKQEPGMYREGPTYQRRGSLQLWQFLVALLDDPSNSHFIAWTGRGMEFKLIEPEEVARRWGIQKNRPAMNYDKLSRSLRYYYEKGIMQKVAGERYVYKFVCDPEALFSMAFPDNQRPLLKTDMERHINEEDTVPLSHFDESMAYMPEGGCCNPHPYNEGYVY
# Method in brief: as §1
sequence,measurement,setting,value
TAGATG,binding signal,[1],"1.28 fold enrichment (6-mer frequency, TF over GST control)"
same,binding signal,[2],"1.29 fold enrichment (6-mer frequency, TF over GST control)"
same,binding signal,[3],"1.27 fold enrichment (6-mer frequency, TF over GST control)"
same,binding signal,[4],"1.27 fold enrichment (6-mer frequency, TF over GST control)"
same,binding signal,[5],"1.29 fold enrichment (6-mer frequency, TF over GST control)"
same,binding signal,[6],"1.26 fold enrichment (6-mer frequency, TF over GST control)"
same,binding signal,[7],"1.3 fold enrichment (6-mer frequency, TF over GST control)"
same,binding signal,[8],"1.24 fold enrichment (6-mer frequency, TF over GST control)"
same,binding signal,[9],"1.31 fold enrichment (6-mer frequency, TF over GST control)"
same,binding signal,[10],"1.22 fold enrichment (6-mer frequency, TF over GST control)"
same,binding signal,[11],"1.22 fold enrichment (6-mer frequency, TF over GST control)"
same,binding signal,[12],"1.66 fold enrichment (6-mer frequency, TF over GST control)"
same,binding signal,[13],"1.57 fold enrichment (6-mer frequency, TF over GST control)"
same,binding signal,[14],"1.18 fold enrichment (6-mer frequency, TF over GST control)"
same,binding signal,[15],"1.3 fold enrichment (6-mer frequency, TF over GST control)"
same,binding signal,[16],"1.37 fold enrichment (6-mer frequency, TF over GST control)"
same,binding signal,[17],"1.32 fold enrichment (6-mer frequency, TF over GST control)"
same,binding signal,[18],"1.52 fold enrichment (6-mer frequency, TF over GST control)"
same,binding signal,[19],"1.15 fold enrichment (6-mer frequency, TF over GST control)"
